The results in this text go back to PubChem BioAssay (NCATS).

Assay [1] addresses Thyrotropin receptor (Homo sapiens) (UniProt P16473). The experiment in a line: qHTS Assay for Antagonists of the Thyroid Stimulating Hormone Receptor (AID 488980). Also: series mostly up to about 58 µM; 0% is about no effect. The procedure, abridged:
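TSHR-transfected HEK293 cells (2000/well) in HEPES-buffered HBSS with 70 uM RO 20-1724 were stimulated with 4 nM TSH (EC80, final) in the presence of compound. cAMP was measured by HTRF competition after lysis and 30 min at RT.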

The target in assay [2] is D(1A) dopamine receptor (Homo sapiens) (UniProt P21728). The experiment in a line: HTS Assay for Allosteric Agonists of the Human D1 Dopamine Receptor: Primary Screen for Agonists (AID 488981). Also: 0% is about no effect. The procedure, abridged:
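Tetracycline-induced HEK293 T-REx cells force-coupled to calcium signalling were incubated overnight at 30 C and dye-loaded at room temperature. Calcium flux over 180 s after compound addition flagged agonists; a further 180 s read after EC20 dopamine flagged potentiators.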

For assay [3] the target is unchanged. In words: HTS Assay for Allosteric Agonists of the Human D1 Dopamine Receptor: Primary Screen for Antagonists (AID 488983).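 Also: calcium flux response to an EC80 dopamine challenge measured with no-wash dye; % is scaled to controls: 0 for no effect and ±100 for the full control effect; nearly all actives have a fitted effect of over 65% in size.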 Summed up: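 Calcium flux readout, no-wash dye, inducible HEK293 T-REx D1 line (force-coupled). Compound added after 10 s baseline, 180 s kinetic read; then dopamine at EC80, further 180 s read.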
A short description of assay [4]: Validation screen for small molecules that induce genotoxicity in human embryonic kidney (HEK293T) cells expressing luciferase-tagged ELG1 (AID 493106). Also: 0% is about no effect. The procedure, abridged:
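qHTS format; 2,000 HEK293T ELG1-luc cells/well; 23 nL compound via pin tool; 16 hr, 37 °C/5% CO2; ONE-Glo, 30 min RT; luminescence read.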

Assay [5] addresses ATPase family AAA domain-containing protein 5 (Homo sapiens) (UniProt Q96QE3). In words: Validation screen for small molecules that inhibit ELG1-dependent DNA repair in human embryonic kidney (HEK293T) cells expressing luciferase-tagged ELG1 (AID 493107).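 Also: cells co-treated with the DNA-damaging agent 5-fluorouridine alongside compound; series mostly up to about 46 µM; % is scaled to controls: 0 for no effect and ±100 for the full control effect; inhibitors lower the ELG1-luciferase luminescence signal; nearly all actives have a fitted effect of over 70% in size.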 Summed up: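 ELG1-luciferase HEK293T reporter; 5-fluorouridine + compound/DMSO, 16 hr, 37 °C, 5% CO2; ONE-Glo 30 min RT; luminescence read, qHTS format.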

Assay [6] can be described thus: Nrf2 qHTS screen for inhibitors: Validation (AID 493153; active = well fitted inhibition curve with a large enough effect in the main read-out, with a control signal flat, not every such curve was filed as active). Particulars: Potency: luciferase luminescence; viability change: measured here: cytotoxicity max response. Summed up: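 Concentration-response test in A549 ARE_Fluc reporter cells (5% FBS OPTI-MEM), compound exposure 18-24 h at 37°C, 5% CO2. Cell viability measured first by CellTiter-Fluor fluorescence; ARE-driven luciferase luminescence then measured as Nrf2 activity.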

Assay [7] in a line: qHTS for Inhibitors of Cell Surface uPA Generation: Validation Assay (AID 493164).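 Also: RAW 264.7 macrophage cells exposed to compound for 18 h; 0% is about no effect.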 The procedure, abridged:
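Compounds are titrated over seven points (2.45 nM–38.3 uM final) onto pre-plated RAW 264.7 cells and incubated for 18 h. Retained intracellular ATP, measured with ATP-Lite, indicates blocked lethal factor entry.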

Assay [8] concerns the target Galactokinase (Homo sapiens) (UniProt P51570). In words: qHTS Validation Assay for Inhibitors of Human Galactokinase (GALK) (AID 493189). Also: 0% is about no effect. Summed up:
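GALK (5 nM) with 35 uM ATP and 100 uM galactose in HEPES pH 8.0 with MgCl2, NaCl, DTT and BSA. Reaction ran 1 h at room temperature. Residual ATP read by Kinase-Glo Plus luminescence.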

The nature of assay [9]: Validation screen for small molecules that induce DNA re-replication in SW480 colon adenocarcinoma cells (AID 504364). Also: 0% is about no effect. Summed up:
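Read-out: total Hoechst intensity of nuclei by fluorescence scanning imager; hits raise the fraction of nuclei with elevated DNA content. Cells received compound for 48 hr at 37 C before a 40 min stain.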

The target of assay [10] is Peptidyl-prolyl cis-trans isomerase NIMA-interacting 1 (Homo sapiens) (UniProt Q13526). The experiment in a line: qHTS Validation Assay to Find Inhibitors of Pin1 (AID 504536; active = well fitted inhibition curve with a large enough effect in the polarisation, with a control signal flat, not every such curve was filed as active; the % refers to the polarisation;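 also: 0% = full Pin1 enzyme wells and -100% = no-enzyme wells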). Summed up: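 Fluorescence polarization competition: compounds (titration) displace HiFluor-488-labeled Pin1-1b peptide from Pin1 (0.3 uM final) in pH 7.5 HEPES buffer with DTT, 10 min at room temperature; %Activity normalized to no-enzyme wells, curves fitted.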

In assay [11] the target is Phosphoglycerate kinase, glycosomal (Trypanosoma brucei brucei) (UniProt P07378). The experiment in a line: qHTS Validation Assay to Find Inhibitors of Phosphoglycerate Kinase (AID 504547).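 Also: control wells lack PGK and mark full inhibition.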 Summed up: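 In TEA buffer (100mM, pH 7.6) containing 5mM MgCl2 and 0.01% Tween-20, the GAPDH-coupled PGK reaction proceeded for 60 minutes at room temperature before a single luminescence reading using Kinase-Glo Plus.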

In assay [12] the target is phosphoglycerate mutase (Leishmania major) (UniProt Q4Q090). In words: qHTS Validation Assay to Find Inhibitors of Phosphoglycerate Mutase (AID 504548). Also: series mostly up to about 58 µM; % is scaled to controls: 0 for no effect and ±100 for the full control effect. The procedure, abridged:
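Lm PGAM 1.25nM final; 100 mM TEA pH 7.6, 5 mM MgCl2, 0.01% Tween-20; 45 min RT; Kinase-GloPlus, 10 min; end-point luminescence. Enzyme-free wells as negative controls.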

In assay [13] the target is Ubiquitin carboxyl-terminal hydrolase 1 (Homo sapiens) (UniProt O94782). In words: Inhibitors of USP1/UAF1: Pilot qHTS (AID 504865).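 Also: rhodamine fluorescence freed from ubiquitin-rhodamine substrate followed over time; top concentration of the series differs between compounds; % is scaled to controls: 0 for no effect and ±100 for the full control effect; nearly all actives have a fitted effect of over 35% in size.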 The procedure, abridged: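 USP1/UAF1 complex at 1 nM preincubated 15 min at room temperature with compound, then Ub-Rho substrate added at 150 nM final. Fluorescence (480/540 nm) read kinetically in 50 mM HEPES pH 7.8, 0.5 mM EDTA, 1 mM TCEP, 0.1 mg/ml BSA, 0.01% Tween-20.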

Assay [14] can be described thus: qHTS for Inhibitors of ATXN expression: Validation of Cytotoxic Assay (AID 588349). Also: % is scaled to controls: 0 for no effect and ±100 for the full control effect. The procedure, abridged: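 Cytotoxicity counter-screen: HEK293 cells exposed to compound titrations, 72 hr, 37 degrees C. Read-out is intracellular ATP (CellTiter Glo luminescence) as a viability measure.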
The nature of assay [15]: qHTS for Inhibitors of ATXN expression: Validation (AID 588378). Also: series mostly up to about 57 µM; % is scaled to controls: 0 for no effect and ±100 for the full control effect; nearly all actives have a fitted effect of over 75% in size. The procedure, abridged:
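HEK293 cells carrying ATXN2-firefly luciferase reporter, treated with compound 24 h at 37 °C. Viability read first by CellTiter-Fluor (405/525 nm), then reporter expression by Bright-Glo luminescence; controls were a known ATXN2 expression inhibitor and a luciferase inhibitor.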

For assay [16], the target named is Transient receptor potential cation channel subfamily V member 1 (Homo sapiens) (UniProt Q8NER1). The experiment in a line: HTS Assay for Compounds that Act as Enhancers of the Vanilloid Receptor 1 (AID 488979). Also: 0% is about no effect. Summed up: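 TRPV1-expressing cells loaded with Fluo-8 calcium dye; compounds added and calcium influx read kinetically for 3 min (agonist phase), then capsaicin at EC20 added and read 2 min more for enhancement. Fluorescence ex 480/em 520 nm.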

Assay [17] addresses ATP-dependent 6-phosphofructokinase (Trypanosoma brucei brucei) (UniProt O15648). The experiment in a line: qHTS Assay to Find Inhibitors of T. brucei phosphofructokinase: hit validation (AID 492961).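 Also: luminescence reports ADP formed as PFK phosphorylates fructose-6-phosphate with ATP; series mostly up to about 51 µM; % is scaled to controls: 0 for no effect and ±100 for the full control effect.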 The procedure, abridged: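 Reaction: 0.1 M triethanolamine pH 8.0, 5 mM MgCl2, F6P 0.5 mM, ATP 0.1 mM, PFK 1.25 nM, 45 min RT. Read-out: ADP-Glo luminescence. Analysis: concentration-response fits, classed by r2 and efficacy.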

For assay [18], the target named is Thyrotropin-releasing hormone receptor (Homo sapiens) (UniProt P34981). In words: qHTS for Small Molecule Agonists and Allosteric Enhancers of Human TRH Receptor: Validation Screen for Agonists (AID 493127;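 active = calcium activation more than 3 SD above the typical response in the agonist read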;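 also: intracellular calcium rise by fluo-8 fluorescence before TRH EC20 addition; 0% is about no effect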). To be noted: TRH receptor agonist cell assay; at 2 µM; stronger effect = higher value. The procedure, abridged: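 Read-out: intracellular calcium release measured kinetically by FDSS (fluo-8, ex 480/em 530 nm), 1 reading/s after a 10-cycle baseline. TRHR cells, 2000/well, cultured 18 h at 33.5C, dye-loaded at room temp. Compound-evoked positive calcium signal flags agonists.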

Results filed as inconclusive are left out. Activity calls are given as the source filed them. Unless noted, calls follow the shape of the dose curve; as a rule, active = well fitted curve in the direction sought with a large enough effect; inconclusive = small, poorly fitted or top-dose-only effect, or another doubt; inactive = no such curve, though single readings can be large; an effect the other way counts as inactive or inconclusive.

Sequence of ATPase family AAA domain-containing protein 5 (Homo sapiens) (Q96QE3 whole entry, looked up, the tested form may be a part): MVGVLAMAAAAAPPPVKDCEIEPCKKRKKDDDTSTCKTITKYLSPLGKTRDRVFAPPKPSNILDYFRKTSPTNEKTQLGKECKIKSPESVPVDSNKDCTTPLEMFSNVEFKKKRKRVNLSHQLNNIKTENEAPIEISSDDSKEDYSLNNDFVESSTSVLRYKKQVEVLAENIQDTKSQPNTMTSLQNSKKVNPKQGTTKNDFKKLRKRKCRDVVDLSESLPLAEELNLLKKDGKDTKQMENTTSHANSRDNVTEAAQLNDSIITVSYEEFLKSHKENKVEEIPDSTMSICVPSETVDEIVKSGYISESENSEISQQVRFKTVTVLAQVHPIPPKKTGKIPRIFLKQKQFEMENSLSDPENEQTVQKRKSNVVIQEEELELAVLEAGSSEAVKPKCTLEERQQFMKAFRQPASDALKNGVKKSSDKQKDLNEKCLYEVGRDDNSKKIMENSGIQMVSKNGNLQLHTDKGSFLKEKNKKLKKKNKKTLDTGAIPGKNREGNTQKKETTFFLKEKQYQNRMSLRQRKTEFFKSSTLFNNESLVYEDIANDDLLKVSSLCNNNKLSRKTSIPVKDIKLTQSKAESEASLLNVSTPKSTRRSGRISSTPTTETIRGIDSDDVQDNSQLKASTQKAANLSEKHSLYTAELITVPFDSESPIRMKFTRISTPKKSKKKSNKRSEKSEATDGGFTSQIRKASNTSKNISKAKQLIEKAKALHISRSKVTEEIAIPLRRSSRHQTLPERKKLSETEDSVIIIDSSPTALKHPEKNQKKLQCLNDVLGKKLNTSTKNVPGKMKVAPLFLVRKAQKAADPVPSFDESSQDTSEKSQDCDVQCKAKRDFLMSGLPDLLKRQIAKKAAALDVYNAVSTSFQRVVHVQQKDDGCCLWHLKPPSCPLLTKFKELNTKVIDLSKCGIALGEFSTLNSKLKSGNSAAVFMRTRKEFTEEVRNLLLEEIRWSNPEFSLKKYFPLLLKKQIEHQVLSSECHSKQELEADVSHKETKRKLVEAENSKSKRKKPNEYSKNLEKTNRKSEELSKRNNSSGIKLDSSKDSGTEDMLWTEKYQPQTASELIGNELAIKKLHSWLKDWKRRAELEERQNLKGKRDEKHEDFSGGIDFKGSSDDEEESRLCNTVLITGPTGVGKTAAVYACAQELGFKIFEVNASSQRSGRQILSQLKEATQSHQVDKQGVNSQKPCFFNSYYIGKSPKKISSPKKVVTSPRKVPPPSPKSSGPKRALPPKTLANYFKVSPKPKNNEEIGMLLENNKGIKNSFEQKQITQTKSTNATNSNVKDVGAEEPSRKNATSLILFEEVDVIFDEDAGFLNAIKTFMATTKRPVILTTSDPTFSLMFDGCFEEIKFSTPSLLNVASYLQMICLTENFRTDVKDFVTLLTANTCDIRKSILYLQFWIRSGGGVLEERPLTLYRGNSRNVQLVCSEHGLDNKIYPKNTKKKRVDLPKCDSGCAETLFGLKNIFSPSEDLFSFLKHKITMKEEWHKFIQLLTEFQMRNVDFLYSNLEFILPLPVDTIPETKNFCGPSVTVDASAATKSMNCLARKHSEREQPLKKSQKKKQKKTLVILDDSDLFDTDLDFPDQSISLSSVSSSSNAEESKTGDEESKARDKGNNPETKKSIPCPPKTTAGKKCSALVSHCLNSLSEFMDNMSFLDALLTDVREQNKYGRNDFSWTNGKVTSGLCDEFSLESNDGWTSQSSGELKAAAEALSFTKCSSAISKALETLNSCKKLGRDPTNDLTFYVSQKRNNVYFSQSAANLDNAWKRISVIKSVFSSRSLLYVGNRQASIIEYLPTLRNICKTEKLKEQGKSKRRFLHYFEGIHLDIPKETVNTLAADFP
Sequence of Phosphoglycerate kinase, glycosomal (Trypanosoma brucei brucei) (P07378 whole entry, looked up): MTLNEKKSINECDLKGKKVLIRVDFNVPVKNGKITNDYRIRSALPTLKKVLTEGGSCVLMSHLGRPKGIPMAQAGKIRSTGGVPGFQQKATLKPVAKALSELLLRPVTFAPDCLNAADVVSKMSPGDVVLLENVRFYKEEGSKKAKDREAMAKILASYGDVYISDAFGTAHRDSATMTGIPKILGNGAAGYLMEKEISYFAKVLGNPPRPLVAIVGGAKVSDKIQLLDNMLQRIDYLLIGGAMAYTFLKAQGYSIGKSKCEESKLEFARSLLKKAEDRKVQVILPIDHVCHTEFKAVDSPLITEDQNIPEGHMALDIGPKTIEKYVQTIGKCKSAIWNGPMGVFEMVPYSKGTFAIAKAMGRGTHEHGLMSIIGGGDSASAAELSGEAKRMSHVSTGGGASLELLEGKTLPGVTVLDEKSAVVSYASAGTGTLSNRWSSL
Sequence of Galactokinase (Homo sapiens) (P51570 whole entry, looked up): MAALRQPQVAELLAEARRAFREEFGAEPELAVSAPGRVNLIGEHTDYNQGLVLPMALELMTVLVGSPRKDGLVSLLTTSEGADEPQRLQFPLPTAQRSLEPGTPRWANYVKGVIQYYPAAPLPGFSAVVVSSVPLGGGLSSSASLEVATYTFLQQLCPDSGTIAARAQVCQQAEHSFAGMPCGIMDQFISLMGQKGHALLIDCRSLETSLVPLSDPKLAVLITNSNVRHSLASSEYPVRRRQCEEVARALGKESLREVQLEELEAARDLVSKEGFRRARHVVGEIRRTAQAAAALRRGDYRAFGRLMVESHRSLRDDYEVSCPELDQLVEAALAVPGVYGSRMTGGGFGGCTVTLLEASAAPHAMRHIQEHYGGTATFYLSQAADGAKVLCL
Sequence of Ubiquitin carboxyl-terminal hydrolase 1 (Homo sapiens) (O94782 whole entry, looked up): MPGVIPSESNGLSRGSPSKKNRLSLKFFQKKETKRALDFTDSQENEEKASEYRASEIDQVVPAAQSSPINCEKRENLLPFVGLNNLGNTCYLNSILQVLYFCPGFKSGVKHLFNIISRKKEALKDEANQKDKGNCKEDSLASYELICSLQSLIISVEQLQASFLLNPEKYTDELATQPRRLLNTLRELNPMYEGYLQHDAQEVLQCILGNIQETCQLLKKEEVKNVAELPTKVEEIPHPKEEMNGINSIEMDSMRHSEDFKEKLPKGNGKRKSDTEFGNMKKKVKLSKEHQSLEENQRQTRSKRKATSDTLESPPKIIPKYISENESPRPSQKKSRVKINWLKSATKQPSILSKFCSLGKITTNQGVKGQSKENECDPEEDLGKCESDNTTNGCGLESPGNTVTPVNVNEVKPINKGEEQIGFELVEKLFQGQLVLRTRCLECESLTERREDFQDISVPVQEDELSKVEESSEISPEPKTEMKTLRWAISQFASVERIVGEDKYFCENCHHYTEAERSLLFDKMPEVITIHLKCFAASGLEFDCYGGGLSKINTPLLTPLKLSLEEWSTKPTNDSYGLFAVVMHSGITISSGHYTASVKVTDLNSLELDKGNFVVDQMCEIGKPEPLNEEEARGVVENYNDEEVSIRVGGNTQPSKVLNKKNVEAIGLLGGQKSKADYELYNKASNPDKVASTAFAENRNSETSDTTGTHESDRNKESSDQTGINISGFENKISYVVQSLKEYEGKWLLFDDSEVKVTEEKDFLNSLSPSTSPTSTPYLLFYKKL
Sequence of Thyrotropin-releasing hormone receptor (Homo sapiens) (P34981 whole entry, looked up): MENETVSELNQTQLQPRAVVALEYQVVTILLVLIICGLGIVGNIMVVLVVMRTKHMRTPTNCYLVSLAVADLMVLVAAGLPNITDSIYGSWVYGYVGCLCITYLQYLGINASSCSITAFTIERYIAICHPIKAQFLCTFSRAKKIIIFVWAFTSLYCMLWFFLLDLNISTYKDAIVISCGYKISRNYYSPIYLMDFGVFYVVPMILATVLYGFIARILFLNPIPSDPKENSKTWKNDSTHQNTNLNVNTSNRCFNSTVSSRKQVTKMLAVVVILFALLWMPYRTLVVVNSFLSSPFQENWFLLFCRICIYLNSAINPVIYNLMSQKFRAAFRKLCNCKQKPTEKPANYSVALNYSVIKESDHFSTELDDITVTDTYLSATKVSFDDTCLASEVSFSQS
Sequence of D(1A) dopamine receptor (Homo sapiens) (P21728 whole entry, looked up): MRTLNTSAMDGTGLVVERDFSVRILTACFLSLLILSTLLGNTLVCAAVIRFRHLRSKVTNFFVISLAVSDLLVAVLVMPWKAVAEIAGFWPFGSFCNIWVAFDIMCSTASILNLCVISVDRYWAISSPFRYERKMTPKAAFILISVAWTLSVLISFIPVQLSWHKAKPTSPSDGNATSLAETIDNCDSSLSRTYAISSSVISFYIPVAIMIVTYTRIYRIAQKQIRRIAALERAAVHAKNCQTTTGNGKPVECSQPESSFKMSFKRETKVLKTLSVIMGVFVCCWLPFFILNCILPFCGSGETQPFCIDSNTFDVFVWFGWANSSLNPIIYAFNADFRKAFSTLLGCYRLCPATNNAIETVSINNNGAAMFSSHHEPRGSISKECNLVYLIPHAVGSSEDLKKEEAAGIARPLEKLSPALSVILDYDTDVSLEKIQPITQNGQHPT
Sequence of Thyrotropin receptor (Homo sapiens) (P16473 whole entry, looked up): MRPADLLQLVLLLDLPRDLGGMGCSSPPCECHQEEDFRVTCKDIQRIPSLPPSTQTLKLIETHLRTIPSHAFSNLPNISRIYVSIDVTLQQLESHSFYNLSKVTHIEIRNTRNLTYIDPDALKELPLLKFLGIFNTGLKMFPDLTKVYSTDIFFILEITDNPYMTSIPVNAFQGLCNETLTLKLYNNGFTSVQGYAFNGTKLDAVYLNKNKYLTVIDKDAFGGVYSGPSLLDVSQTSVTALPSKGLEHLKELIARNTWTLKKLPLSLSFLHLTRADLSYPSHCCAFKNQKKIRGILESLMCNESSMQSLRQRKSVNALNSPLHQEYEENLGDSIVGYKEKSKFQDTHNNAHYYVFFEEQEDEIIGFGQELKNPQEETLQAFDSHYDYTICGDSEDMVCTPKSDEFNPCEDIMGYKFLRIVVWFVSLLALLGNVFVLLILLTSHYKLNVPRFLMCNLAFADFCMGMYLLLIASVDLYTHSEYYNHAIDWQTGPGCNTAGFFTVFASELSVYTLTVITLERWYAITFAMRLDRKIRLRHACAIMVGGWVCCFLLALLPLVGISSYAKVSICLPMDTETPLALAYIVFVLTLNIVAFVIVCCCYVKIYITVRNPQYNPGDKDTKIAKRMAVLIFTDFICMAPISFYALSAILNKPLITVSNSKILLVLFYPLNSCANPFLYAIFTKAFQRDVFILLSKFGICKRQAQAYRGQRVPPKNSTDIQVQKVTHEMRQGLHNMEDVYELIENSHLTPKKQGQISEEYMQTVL

For the compound `O=C1N=C(O)CN1/N=C/c1ccc(-c2ccc([N+](=O)[O-])cc2)o1`, the call in assay [1], in [5], in [7], in [8], in assay [9] and in [10] was inactive. Besides, the compound was called inactive in assay [11] and in assay [12]. Moreover, the Potency entry in [2], in assay [3], in assay [4], in assay [6], in assay [13] and in [14] was “inactive” each time. For the same compound, in [15], the Potency entry was “inactive”. Besides, the viability change in assay [6] is -12.1%.

Turning to `CNC(=O)Oc1ccc2c(c1)[C@]1(C)CCN(C)[C@@H]1N2C`, the result in [16], in assay [1], in assay [5], in assay [7], in [8] and in assay [9] was inactive. For the same compound, the outcome in assay [10], in [11] and in [12] was inactive. Further, the Potency entry in assay [2], in [3], in [17], in assay [4], in assay [6] and in assay [14] was “inactive” each time. For the same compound, in assay [15], the Potency result was “inactive”. The activation in assay [18] was 1% (inactive). For the same compound, in [6], the viability change came to 11.7%.

Consider `N=c1c[n+](N2CCOCC2)[n-]o1`, for which the result in [16], in assay [1], in [7], in [8], in [9] and in assay [10] was inactive. The compound was classed as inactive in [11] and in assay [12]. The Potency result in assay [2], in assay [3], in [4], in [6], in assay [13] and in assay [14] was “inactive” throughout. Also, the Potency result in assay [15] was “inactive”. Also, the activation in [18] was 0.5% (inactive). For the same compound, in assay [6], the viability change came to 0.362%.

In the case of `Nc1cc(=O)[nH]c(N)n1`, the outcome in [16], in [1], in assay [5], in [7], in assay [8] and in [9] was inactive. Besides, the compound was classed as inactive in assay [10], in [11] and in [12]. For the same compound, the Potency entry in assay [2], in [3], in [4], in assay [6], in [13] and in assay [14] was “inactive” in each case. The Potency entry in assay [15] is “inactive”. In addition, the activation in assay [18] is 1.31% (inactive). For the same compound, in assay [6], the viability change worked out at 1.17%.

Take `NC1CCN(c2cccc(Cl)n2)CC1`: the result in assay [16], in assay [5], in assay [7], in [8], in assay [9] and in assay [10] was inactive. The result in assay [11] and in assay [12] was inactive. The Potency entry in [2], in assay [3], in assay [4], in [6], in assay [13] and in assay [14] was “inactive” each time. Besides, in assay [15], the Potency result is “inactive”. Also, the activation in assay [18] was 1.06% (inactive). Also, the viability change in assay [6] was -3.84%.

With `C[C@](N)(Cc1ccc(O)cc1)C(=O)O`, the result in assay [16], in assay [1], in assay [5], in assay [7], in assay [8] and in [9] was inactive. In addition, the compound was called inactive in assay [10], in assay [11] and in [12]. The Potency result in assay [2], in assay [3], in [17], in [4], in assay [6] and in [13] was “inactive” each time. The Potency result in assay [14] and in assay [15] was “inactive” each time. In addition, the viability change in assay [6] amounted to 3.53%.
